Where “and” joins values, the source holds several entries; their conditions need not be identical. Equal entries are not always repeated. Records with an inconclusive call do not appear. Calls of active or inactive are those of the source. Unless noted, calls follow the shape of the dose curve; as a rule, active = well fitted curve in the direction sought with a large enough effect; inconclusive = small, poorly fitted or top-dose-only effect, or another doubt; inactive = no such curve, though single readings can be large; an effect the other way counts as inactive or inconclusive.
Tests used:
[1] = Stat Signaling Pathway (AID 446; active = well fitted curve in either direction with a large enough effect, not every such curve was filed as active;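 also: ME-180 cervical cancer cells given 40 pM IL-6 alongside compound; SIE-controlled beta-lactamase reporter measured as 460/530 nm FRET emission ratio; % is scaled to controls: 0 for no effect and ±100 for the full control effect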); conditions: ME-180 SIE beta-lactamase reporter, IL-6 stimulated, 5 h
Method in brief: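 IL-6/STAT signaling read in ME-180 cells via an SIE beta-lactamase reporter. Stimulus was 40 pM IL-6 (its AC50) for 5 hrs, so both activation and inhibition register.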

[2] = molecular target: Glucocorticoid receptor (Homo sapiens) (UniProt P04150); experiment: GR-GFP Redistribution (AID 450;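 active = compounds whose dose series gives a full or clear partial fitted curve of increased nuclear translocation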; also: potency is read from the fitted curve at half-maximal effect); conditions: U2OS GR-GFP nuclear translocation, laser cytometry, 2 h
[3] = molecular target: Glucocorticoid receptor (Homo sapiens) (UniProt P04150); experiment: GR-EFC Redistribution (AID 451; calls by dose curve; also: potency is read from the fitted curve at half-maximal effect); conditions: CHO-K1 GR-EFC translocation, beta-gal luminescence, 2 h
Method in brief: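 Translocation of GR-ED fusion to nuclear EA restores b-gal, read by luminescence after 1 h room-temperature detection. Engineered CHO-K1 biosensor cells, 1,000/well, exposed 2 h at 37 C to titrations up to 46 uM final.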

[4] = molecular target: 3',5'-cyclic-AMP phosphodiesterase 4B (Homo sapiens) (UniProt Q07343); experiment: qHTS Assay for Inhibitors of PDE-IV (AID 607; active = well fitted activation curve with a large enough effect in the main read-out, with a control signal flat, not every such curve was filed as active; also: % of control where 0% means no effect)
Method in brief: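 Live HEK293 cells with a modified cyclic nucleotide-gated (CNG) channel report intracellular cAMP via membrane-potential dye fluorescence (ex 535/em 590 nm). Endogenous PDE-IV was targeted. Compounds were tested at up to 22.9 uM final; RO 20-1724 100 uM served as control.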

[5] = molecular target: Mitogen-activated protein kinase 10 (Mus musculus) (UniProt Q61831); experiment: JNK3 AlphaScreen Assay (AID 530; active = well fitted curve in either direction with a large enough effect, not every such curve was filed as active;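 also: kinase came from lysate of stimulated human HepG2 cells; signal reports phosphorylation of biotinylated GST-cJun 1-79 at Ser73 with 10 µM ATP; % is scaled to controls: 0 for no effect and ±100 for the full control effect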)
Method in brief: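 Compound titrations were preincubated 15 minutes at room temperature with substrate, antibody and pre-activated JNK3-containing HepG2 lysate. Reactions were started with 10 uM ATP and stopped with EDTA-containing bead buffer for AlphaScreen detection.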

[6] = AP1 Signaling Pathway (AID 357; active = well fitted curve in either direction with a large enough effect, not every such curve was filed as active;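 also: ME-180 reporter cells stimulated with EGF at its EC50 level; % is scaled to controls: 0 for no effect and ±100 for the full control effect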); conditions: ME-180 (cervical carcinoma) AP-1-bla reporter, EGF-induced, beta-lactamase ratio, 5 h
Method in brief: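 First, ME-180 AP-1-bla cells were cultured overnight at 37 °C in low-serum Opti-MEM. Next, titrated compounds with EC50 EGF were incubated 5 hours. Finally, CCF4 was added for 2.5 hours and the 460/530 nm ratio recorded.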

[7] = NFAT Signaling Pathway (AID 444; active = well fitted curve in either direction with a large enough effect, not every such curve was filed as active;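 also: carbachol stimulus at about its EC50 of 1 µM final; % is scaled to controls: 0 for no effect and ±100 for the full control effect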); conditions: Jurkat NFAT-bla M1, carbachol, beta-lactamase ratio, 5 h; at 7.69 µM (top of the series) unless noted
Method in brief: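 Read-out: CCF4 FRET ratio (460 nm/530 nm) after 1 h RT dye loading, used for %activity and AC50 from titration series. Cells: Jurkat NFAT-β-lactamase/M1 line, treated with compound plus 1 uM carbachol for 5 h, 37 °C.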

[8] = molecular target: Guanine nucleotide-binding protein G(i) subunit alpha-1 (Homo sapiens) (UniProt P63096); experiment: qHTS Assay for Inhibitors of RGS12 GoLoco Motif Activity (Green Fluorophore) (AID 879);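 also: 0% = labeled peptide with Gαi1 and full inhibition = labeled peptide alone without protein; negative values mean loss of peptide binding seen as reduced polarization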
Method in brief: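 Fluorescence polarization assay: 50 nM Gαi1 with 10 nM FITC-labeled RGS12 GoLoco peptide in 10 mM Tris pH 7.5, 150 mM NaCl, 0.1 mM GDP, 0.05% NP40, 10 min at room temperature with compound.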

[9] = qHTS Assay for Identification of Small Molecule Agonists for Thrombopoietin (TPO) Signaling Pathway (AID 917); also: % is scaled to controls: 0 for no effect and ±100 for the full control effect
Method in brief: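 We measured Glycoprotein IIb promoter–luciferase output in IL-3-starved Ba/F3 murine cells expressing the human TPO receptor after 24 hrs at 37 C with compounds and 26 pM TPO.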

[10] = molecular target: Pyruvate kinase (Leishmania mexicana) (UniProt Q27686); experiment: qHTS Validation Assay for Inhibitors of Leishmania Mexicana Pyruvate Kinase (AID 945);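 also: 0% = DMSO only neutral control wells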
Method in brief: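 The enzyme is a highly purified E451W mutant of LmPYK used at 0.2 nM. It converts 0.5 mM PEP and 0.1 mM ADP over 1 h at room temperature; product ATP is quantified by luciferase luminescence relative to DMSO controls.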

[11] = molecular target: Pyruvate kinase PKM (Homo sapiens) (UniProt P14618); experiment: qHTS Assay for Activators of Human Muscle Pyruvate Kinase (AID 954; active = well fitted curve in the direction sought with a large enough effect, not every such curve was filed as active;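 also: 0% = uninhibited enzyme and -100% = no enzyme or full thiadiazolimine inhibition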)
Method in brief: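 Enzyme was run at intermediate activity so both inhibitors and activators could be detected. ATP formed from ADP and PEP by 0.1 nM human PKM2 during a 1 h room-temperature incubation was quantified by coupled luciferase luminescence.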

[12] = molecular target: Alpha-galactosidase A (Homo sapiens) (UniProt P06280); experiment: Counterscreen for Glucocerebrosidase Inhibitors: qHTS Assay for Human alpha-Galactosidase at pH 4.5 (AID 992); also: 0% is about no effect
Method in brief: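 Read-out is 4-methylumbelliferone fluorescence (365 nm excitation, 440 nm emission) after a pH 10 NaOH/glycine stop. Reactions held 2 nM enzyme and 80 uM substrate at pH 4.5 for 20 min at room temperature.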

[13] = molecular target: alpha-glucosidase (Oryza sativa, rice) (UniProt Q653V4); experiment: Counterscreen for Glucocerebrosidase Inhibitors: qHTS Assay for Rice alpha-Glucosidase at pH 5.0 (AID 997);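 also: 0% = full activity with enzyme and -100% = basal without enzyme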
Method in brief: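 Rice alpha-glucosidase (4 nM final) with 400 uM 4-methylumbelliferyl-alpha-D-glucopyranoside in citrate buffer pH 5.0, 20 min at room temperature, stopped at pH 10; fluorescence 365/440 nm, compounds 0.7 nM–77 uM, AC50 from Hill fits.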

[14] = molecular target: Cytochrome P450 1A2 (Homo sapiens) (UniProt P05177); experiment: p450-cyp1a2 (AID 410; calls by dose curve;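 also: -100% = full effect of reference inhibitor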)
Method in brief: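 Luminescent readout of luciferin formed from Luciferin-ME by human CYP1A2; data normalized against complete inhibition by 57 uM furafylline. Enzyme 20nM, substrate 100uM at Km, 100mM KPO4 buffer, 60 min reaction at room temperature.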

[15] = molecular target: Cytochrome P450 3A4 (Homo sapiens) (UniProt P08684); experiment: qHTS Assay for Activators of Cytochrome P450 3A4 (AID 885); also: nearly all actives have a fitted effect of over 65% in size; also: potency is read from the fitted curve at half-maximal effect
Method in brief: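 Quantitative HTS format: compounds preincubated with 20nM human CYP3A4 and Luciferin-PPXE substrate at KM, reaction started by NADPH regeneration, stopped after 60 min, luciferase luminescence read 20 min later.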

[16] = molecular target: Cytochrome P450 2C9 (Homo sapiens) (UniProt P11712); experiment: qHTS Assay for Inhibitors and Substrates of Cytochrome P450 2C9 (AID 883); also: % is scaled to controls: 0 for no effect and ±100 for the full control effect; nearly all actives have a fitted effect of over 60% in size
Method in brief: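 Luminescent read-out of deoxyluciferin hydroxylation, normalized to 57uM sulphaphenazole (AC100). Reaction: 10nM enzyme, 100uM Luciferin-H (equal to KM), 25mM KPO4, 10 min compound preincubation, then 60 min with NADPH regeneration, both at 37C.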

[17] = molecular target: Cytochrome P450 2D6 (Homo sapiens) (UniProt P10635); experiment: qHTS Assay for Inhibitors and Substrates of Cytochrome P450 2D6 (AID 891);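 also: luciferin methyl ether substrate demethylated by CYP2D6 with NADPH regeneration; % is scaled to controls: 0 for no effect and ±100 for the full control effect; nearly all actives have a fitted effect of over 60% in size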
Method in brief: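 Human CYP2D6 (5 nM) with 30 uM Luciferin-ME EGE (at Km) in 100 mM KPO4, compound preincubated 10 min, then NADPH regeneration system for 60 min at room temperature. Luciferin read by luminescence; normalized to 1.43 uM quinidine.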

[18] = molecular target: Cytochrome P450 2C19 (Homo sapiens) (UniProt P33261); experiment: qHTS Assay for Inhibitors and Substrates of Cytochrome P450 2C19 (AID 899); also: % is scaled to controls: 0 for no effect and ±100 for the full control effect; nearly all actives have a fitted effect of over 60% in size
Method in brief: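 Luminescence readout of luciferin formed from 10uM Luciferin-H EGE (KM level) by 5 nM CYP2C19 in 50mM KPO4. 60 min NADPH-driven reaction at 37C after 10 min compound preincubation; data scaled to 57uM ketoconazole inhibition.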

[19] = molecular target: Muscarinic acetylcholine receptor M1 (Rattus norvegicus) (UniProt P08482); experiment: qHTS Assay for Antagonists of Acetylcholine Muscarinic M1 Receptor: Measurement of IP-One Response (AID 944); also: nearly all actives have a fitted effect of over 75% in size
Method in brief: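 M1-CHO (rat), 2000 cells/well, overnight recovery; cpd 10 min; carbachol EC80 (200 nM), 30 min, HEPES buffer + 50 mM LiCl pH 7.4; IP-One HTRF, Ex 337, Em 620/665 nm.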

[20] = qHTS Assay for Identification of Small Molecule Antagonists for NFkB Signaling Pathway (AID 895; active = well fitted inhibition curve with a large enough effect in the signal ratio, with a control signal flat, not every such curve was filed as active; the % refers to the signal ratio; also: % is scaled to controls: 0 for no effect and ±100 for the full control effect)
Method in brief: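 Beta-lactamase reporter read-out (460 and 530 nm emission ratio, 405 nm excitation, 2 hrs substrate loading RT) after 5 hr stimulation with 10 pM TNF alpha in compound-treated NFkB-bla ME-180 cells in low-serum medium.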

[21] = at 7.69 µM (top of the series) unless noted

Sequence of Cytochrome P450 1A2 (Homo sapiens) (P05177 whole entry, looked up): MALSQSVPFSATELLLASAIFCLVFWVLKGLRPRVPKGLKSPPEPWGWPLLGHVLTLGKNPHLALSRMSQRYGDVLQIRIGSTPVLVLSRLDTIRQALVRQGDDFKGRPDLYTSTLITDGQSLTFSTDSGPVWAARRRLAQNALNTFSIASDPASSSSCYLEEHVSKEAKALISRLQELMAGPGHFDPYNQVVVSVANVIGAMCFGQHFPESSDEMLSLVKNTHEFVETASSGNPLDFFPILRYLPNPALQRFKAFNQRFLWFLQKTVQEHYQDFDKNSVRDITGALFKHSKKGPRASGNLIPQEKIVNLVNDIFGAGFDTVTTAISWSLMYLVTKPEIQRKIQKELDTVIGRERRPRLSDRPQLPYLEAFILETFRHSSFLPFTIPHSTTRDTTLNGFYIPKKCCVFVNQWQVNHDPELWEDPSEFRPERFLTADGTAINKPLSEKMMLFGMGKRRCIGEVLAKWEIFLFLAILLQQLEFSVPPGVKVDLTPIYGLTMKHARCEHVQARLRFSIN
Sequence of Pyruvate kinase (Leishmania mexicana) (Q27686 2-499 E452W): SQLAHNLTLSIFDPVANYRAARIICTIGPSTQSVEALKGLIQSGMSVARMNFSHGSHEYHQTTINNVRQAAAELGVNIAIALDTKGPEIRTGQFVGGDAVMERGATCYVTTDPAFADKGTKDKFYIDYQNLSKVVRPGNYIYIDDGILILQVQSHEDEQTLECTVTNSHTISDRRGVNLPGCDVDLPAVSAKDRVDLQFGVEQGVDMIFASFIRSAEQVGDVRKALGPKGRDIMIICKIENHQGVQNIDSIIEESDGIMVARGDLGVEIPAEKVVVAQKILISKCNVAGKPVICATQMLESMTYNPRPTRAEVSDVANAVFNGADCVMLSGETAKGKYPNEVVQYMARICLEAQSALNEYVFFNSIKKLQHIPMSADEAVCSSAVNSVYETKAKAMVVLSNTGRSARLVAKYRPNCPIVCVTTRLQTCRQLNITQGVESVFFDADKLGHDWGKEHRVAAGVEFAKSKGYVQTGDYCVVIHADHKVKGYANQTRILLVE
Sequence of 3',5'-cyclic-AMP phosphodiesterase 4B (Homo sapiens) (Q07343 whole entry, looked up): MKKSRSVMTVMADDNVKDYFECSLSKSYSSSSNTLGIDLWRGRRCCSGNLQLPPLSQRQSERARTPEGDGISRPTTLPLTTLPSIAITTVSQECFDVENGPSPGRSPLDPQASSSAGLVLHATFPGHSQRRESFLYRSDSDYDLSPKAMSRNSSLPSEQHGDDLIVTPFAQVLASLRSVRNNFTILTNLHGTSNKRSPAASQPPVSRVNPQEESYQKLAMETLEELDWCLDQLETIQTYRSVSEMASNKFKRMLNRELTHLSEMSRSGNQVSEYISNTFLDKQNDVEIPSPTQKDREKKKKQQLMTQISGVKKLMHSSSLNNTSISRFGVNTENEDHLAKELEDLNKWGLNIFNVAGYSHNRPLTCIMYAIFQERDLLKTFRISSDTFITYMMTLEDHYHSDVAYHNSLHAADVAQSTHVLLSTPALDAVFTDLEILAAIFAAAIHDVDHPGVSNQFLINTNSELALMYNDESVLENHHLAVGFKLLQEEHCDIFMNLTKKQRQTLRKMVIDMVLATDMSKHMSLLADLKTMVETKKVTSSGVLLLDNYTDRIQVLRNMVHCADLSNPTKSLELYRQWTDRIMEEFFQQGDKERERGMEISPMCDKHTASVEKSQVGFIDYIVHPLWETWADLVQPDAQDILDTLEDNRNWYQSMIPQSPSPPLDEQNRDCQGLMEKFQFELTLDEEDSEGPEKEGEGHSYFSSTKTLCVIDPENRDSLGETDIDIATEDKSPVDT
Sequence of Guanine nucleotide-binding protein G(i) subunit alpha-1 (Homo sapiens) (P63096 whole entry, looked up): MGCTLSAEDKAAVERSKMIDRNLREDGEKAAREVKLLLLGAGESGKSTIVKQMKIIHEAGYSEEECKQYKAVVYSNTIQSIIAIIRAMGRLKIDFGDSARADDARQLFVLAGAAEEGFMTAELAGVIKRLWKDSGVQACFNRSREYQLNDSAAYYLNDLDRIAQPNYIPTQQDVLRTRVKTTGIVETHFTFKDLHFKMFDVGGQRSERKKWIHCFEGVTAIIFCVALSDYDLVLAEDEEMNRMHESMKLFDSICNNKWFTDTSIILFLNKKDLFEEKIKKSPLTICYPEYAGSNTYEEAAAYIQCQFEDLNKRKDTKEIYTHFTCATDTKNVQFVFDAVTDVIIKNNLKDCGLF
Sequence of Alpha-galactosidase A (Homo sapiens) (P06280 whole entry, looked up): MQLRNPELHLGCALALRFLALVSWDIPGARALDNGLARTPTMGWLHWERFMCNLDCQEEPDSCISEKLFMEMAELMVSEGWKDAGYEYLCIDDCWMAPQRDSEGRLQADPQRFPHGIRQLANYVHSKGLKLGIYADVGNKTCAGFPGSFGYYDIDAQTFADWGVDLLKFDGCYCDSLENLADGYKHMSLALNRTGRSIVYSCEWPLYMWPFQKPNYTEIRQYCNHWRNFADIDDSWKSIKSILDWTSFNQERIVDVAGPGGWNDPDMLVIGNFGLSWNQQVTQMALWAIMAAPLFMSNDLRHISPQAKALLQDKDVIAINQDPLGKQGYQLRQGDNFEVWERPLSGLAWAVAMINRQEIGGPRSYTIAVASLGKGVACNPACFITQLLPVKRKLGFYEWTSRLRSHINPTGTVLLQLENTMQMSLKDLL
Sequence of Glucocorticoid receptor (Homo sapiens) (P04150 whole entry, looked up, the tested form may be a part): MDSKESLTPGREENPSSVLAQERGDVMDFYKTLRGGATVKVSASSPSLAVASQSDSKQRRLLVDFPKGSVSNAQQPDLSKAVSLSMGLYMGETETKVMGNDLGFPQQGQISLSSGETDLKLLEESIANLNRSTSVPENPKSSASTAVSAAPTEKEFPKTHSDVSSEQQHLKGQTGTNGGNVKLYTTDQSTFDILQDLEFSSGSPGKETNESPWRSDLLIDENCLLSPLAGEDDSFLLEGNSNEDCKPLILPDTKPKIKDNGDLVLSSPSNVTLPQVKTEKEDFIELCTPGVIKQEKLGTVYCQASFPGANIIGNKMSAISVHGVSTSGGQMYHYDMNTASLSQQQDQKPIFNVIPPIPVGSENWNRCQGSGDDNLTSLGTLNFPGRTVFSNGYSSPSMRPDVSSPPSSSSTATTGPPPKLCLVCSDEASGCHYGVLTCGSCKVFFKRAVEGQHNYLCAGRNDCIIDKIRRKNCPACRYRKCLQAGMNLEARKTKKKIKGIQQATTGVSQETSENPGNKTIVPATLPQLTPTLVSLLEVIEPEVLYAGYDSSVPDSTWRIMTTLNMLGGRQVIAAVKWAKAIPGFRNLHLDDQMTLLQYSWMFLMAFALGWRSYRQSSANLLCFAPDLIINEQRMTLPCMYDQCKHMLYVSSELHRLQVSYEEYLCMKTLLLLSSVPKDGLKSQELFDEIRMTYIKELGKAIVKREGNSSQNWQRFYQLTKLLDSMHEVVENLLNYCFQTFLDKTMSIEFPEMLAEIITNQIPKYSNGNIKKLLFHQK
Sequence of Pyruvate kinase PKM (Homo sapiens) (P14618 whole entry, looked up): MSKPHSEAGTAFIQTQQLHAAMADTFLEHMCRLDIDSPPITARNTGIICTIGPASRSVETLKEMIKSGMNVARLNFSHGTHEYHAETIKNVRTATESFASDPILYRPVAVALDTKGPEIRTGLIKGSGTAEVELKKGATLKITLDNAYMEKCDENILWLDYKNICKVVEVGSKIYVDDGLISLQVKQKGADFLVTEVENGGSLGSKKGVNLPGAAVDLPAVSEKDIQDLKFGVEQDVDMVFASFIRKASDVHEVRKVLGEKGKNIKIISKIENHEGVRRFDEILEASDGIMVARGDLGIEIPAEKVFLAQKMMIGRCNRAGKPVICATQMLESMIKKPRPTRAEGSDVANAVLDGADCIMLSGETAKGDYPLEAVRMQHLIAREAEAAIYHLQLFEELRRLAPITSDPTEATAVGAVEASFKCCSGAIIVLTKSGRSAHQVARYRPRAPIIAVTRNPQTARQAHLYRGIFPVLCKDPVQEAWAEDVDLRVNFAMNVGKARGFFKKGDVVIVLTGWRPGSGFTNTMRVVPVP
Sequence of Muscarinic acetylcholine receptor M1 (Rattus norvegicus) (P08482 whole entry, looked up): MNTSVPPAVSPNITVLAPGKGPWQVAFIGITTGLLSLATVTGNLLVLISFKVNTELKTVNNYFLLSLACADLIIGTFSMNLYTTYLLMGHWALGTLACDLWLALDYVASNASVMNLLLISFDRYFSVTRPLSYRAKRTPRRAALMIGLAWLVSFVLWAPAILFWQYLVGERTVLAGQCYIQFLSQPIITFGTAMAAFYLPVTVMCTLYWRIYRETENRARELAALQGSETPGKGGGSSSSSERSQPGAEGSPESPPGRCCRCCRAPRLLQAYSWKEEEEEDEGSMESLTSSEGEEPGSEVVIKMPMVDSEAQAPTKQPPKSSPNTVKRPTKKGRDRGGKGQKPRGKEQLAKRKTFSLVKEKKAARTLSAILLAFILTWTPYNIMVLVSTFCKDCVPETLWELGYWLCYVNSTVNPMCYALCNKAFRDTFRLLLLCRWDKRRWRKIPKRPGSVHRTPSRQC
Sequence of Cytochrome P450 3A4 (Homo sapiens) (P08684 whole entry, looked up): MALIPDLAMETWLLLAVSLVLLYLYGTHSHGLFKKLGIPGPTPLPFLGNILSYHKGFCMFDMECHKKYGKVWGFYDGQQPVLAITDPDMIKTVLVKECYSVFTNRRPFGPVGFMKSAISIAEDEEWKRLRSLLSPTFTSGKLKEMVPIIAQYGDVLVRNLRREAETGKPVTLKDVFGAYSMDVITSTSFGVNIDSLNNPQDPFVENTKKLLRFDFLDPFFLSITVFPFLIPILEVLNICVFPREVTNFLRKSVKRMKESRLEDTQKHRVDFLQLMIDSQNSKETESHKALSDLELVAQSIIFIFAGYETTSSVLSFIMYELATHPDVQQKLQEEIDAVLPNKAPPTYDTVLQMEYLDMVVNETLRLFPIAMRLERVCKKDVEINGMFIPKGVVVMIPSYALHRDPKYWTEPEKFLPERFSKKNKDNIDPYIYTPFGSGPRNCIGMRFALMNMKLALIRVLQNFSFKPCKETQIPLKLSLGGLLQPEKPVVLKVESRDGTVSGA

O=C1C=C(N2CCN(c3ccccn3)CC2)C(=O)c2c(O)ccc(O)c21
inactive: activity, negative = inhibition [1, 21] -4.42% | Potency [2] > 46 µM | Potency [3] > 9.22 µM | Potency [4]

COc1cc(N=Nc2cccc(S(N)(=O)=O)c2)c2ccccc2c1N
inactive: Potency [2] > 46 µM | Potency [3] > 9.22 µM | Potency [5] | Potency [4]

CN1[C@@H]2CC[C@H]1CC(OC(=O)[C@@H](CO)c1ccccc1)C2 (stereo partly specified)
active: activity change, negative = inhibition [7] -38.1% [at 17.2 µM]
inactive: activity change, negative = inhibition ([6]; at 17.2 µM (top of the series)) -0.827% and 1.39% | activity change, negative = inhibition ([6]; at 38 µM (top of the series)) 10.7% and -6.14% | activity, negative = inhibition ([1]; at 17.2 µM (top of the series)) 10.3% and 3.29% | activity, negative = inhibition ([1]; at 38 µM (top of the series)) 27.8% and 8.42% | Potency [5] | outcome [8] | outcome [9] | outcome [10] | outcome [11] | outcome [12] | Potency [13]

CC(C)[C@@H]1NC(=O)[C@H](CCCCN)NC(=O)[C@H](Cc2c[nH]c3ccccc23)NC(=O)[C@H](Cc2ccc(O)cc2)NC(=O)[C@H](C)N(C)C(=O)[C@H](Cc2ccccc2)NC1=O
inactive: activity change, negative = inhibition [6, 21] 15.3% [at 38 µM] | Potency [14] | activity change, negative = inhibition [7] -3.97% [at 38 µM] | activity, negative = inhibition [1, 21] -2.13% [at 38 µM] | Potency [2] > 46 µM | Potency [3] > 46 µM | Potency [5] | Potency [4] | outcome [8] | Potency [15] | outcome [9] | outcome [11] | Potency [13]

O=C1OC(=O)[C@@H]2[C@@H]1[C@@H]1CC[C@H]2O1
inactive: activity change, negative = inhibition [6, 21] 4.01% [at 38 µM] | Potency [14] | activity change, negative = inhibition [7] 5.96% [at 38 µM] | activity, negative = inhibition [1, 21] -11.3% [at 38 µM] | Potency [2] > 46 µM | Potency [3] > 46 µM | Potency [5] | Potency [4] | outcome [8] | Potency [16] | Potency [17] | Potency [18] | Potency [19] | outcome [10] | outcome [11] | Potency [13]

COc1cc2c(cc1OC)[C@H](c1ccccc1)CN(C)CC2
active: Potency [15] 12.6 µM
inactive: activity change, negative = inhibition [6, 21] -2.12% [at 38 µM] | Potency [14] | activity change, negative = inhibition [7] -8.45% [at 38 µM] | activity, negative = inhibition [1, 21] 0.584% [at 38 µM] | Potency [2] > 46 µM | Potency [3] > 46 µM | Potency [5] | Potency [4] | outcome [8] | Potency [20] | outcome [9] | Potency [19] | outcome [10] | outcome [11] | outcome [12] | Potency [13]

Reference: PubChem BioAssay (NCATS)
